# Results taken from the supplement of paper PMC4466140.
# Assays:
# Test in all cases: SPOT peptide array binding signal intensity (averaged, normalized) (arbitrary units (background-subtracted, floor 0; scale differs between SH3 domains)); higher = stronger binding of the SH3 domain to the peptide
# AgAbp1 = target: AgAbp1
# Outline: (§1)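 To measure binding, SH3 domains from four yeast species were fused to GST, expressed in E. coli BL21(DE3) and purified on glutathione Sepharose. Each domain was incubated at 10 μg/ml overnight at 4°C on cellulose membranes with synthetic 15-mer peptides whose cysteines were replaced by serines. Anti-GST antibody, an HRP anti-mouse secondary and luminol were used for detection, and images were quantified with Genespotter. Reported binding signal is normalized, background-subtracted spot intensity averaged over replicates, in arbitrary units that differ between domains.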
# AgBbc1 = target: AgBbc1
# Outline: as §1
# AgBem1-D1 = target: AgBem1-D1
# Outline: as §1
# AgBzz1-D1 = target: AgBzz1-D1
# Outline: as §1
# AgBzz1-D2 = target: AgBzz1-D2
# Outline: as §1
# AgCyk3 = target: AgCyk3
# Outline: as §1
# AgFus1 = target: AgFus1
# Outline: as §1
# AgHof1 = target: AgHof1
# Outline: as §1
# AgHse1 = target: AgHse1
# Outline: as §1
# AgLsb1 = target: AgLsb1
# Outline: as §1
# AgLsb4 = target: AgLsb4
# Outline: as §1
# AgMyo5 = target: AgMyo5
# Outline: as §1
# AgNbp2 = target: AgNbp2
# Outline: as §1
# AgRvs167 = target: AgRvs167
# Outline: as §1
# AgSho1 = target: AgSho1
# Outline: as §1
# AgSla1-D1-D2 = target: AgSla1-D1-D2
# Outline: as §1
# AgSla1-D3 = target: AgSla1-D3
# Outline: as §1
# CaAbp1-D1 = target: CaAbp1-D1
# Outline: as §1
# CaAbp1-D2 = target: CaAbp1-D2
# Outline: as §1
# CaBbc1 = target: CaBbc1
# Outline: as §1
# CaBem1-D1 = target: CaBem1-D1
# Outline: as §1
# CaBzz1-D1 = target: CaBzz1-D1
# Outline: as §1
# CaBzz1-D2 = target: CaBzz1-D2
# Outline: as §1
# CaCyk3 = target: CaCyk3
# Outline: as §1
# CaFus1 = target: CaFus1
# Outline: as §1
# CaHof1 = target: CaHof1
# Outline: as §1
# CaHse1 = target: CaHse1
# Outline: as §1
# CaLsb1 = target: CaLsb1
# Outline: as §1
# CaLsb4 = target: CaLsb4
# Outline: as §1
# CaMyo5 = target: CaMyo5
# Outline: as §1
# CaNbp2 = target: CaNbp2
# Outline: as §1
# CaRvs167 = target: CaRvs167
# Outline: as §1
# CaRvs167-3 = target: CaRvs167-3
# Outline: as §1
# CaSho1 = target: CaSho1
# Outline: as §1
# CaSla1-D1-D2 = target: CaSla1-D1-D2
# Outline: as §1
# CaSla1-D3 = target: CaSla1-D3
# Outline: as §1
# ScAbp1 = target: ScAbp1
# Outline: as §1
# ScBbc1 = target: ScBbc1
# Outline: as §1
# ScBem1-D1 = target: ScBem1-D1
# Outline: as §1
# ScBzz1-D1 = target: ScBzz1-D1
# Outline: as §1
# ScBzz1-D2 = target: ScBzz1-D2
# Outline: as §1
# ScCyk3 = target: ScCyk3
# Outline: as §1
# ScFus1 = target: ScFus1
# Outline: as §1
# ScHof1 = target: ScHof1
# Outline: as §1
# ScHse1 = target: ScHse1
# Outline: as §1
# ScLsb1 = target: ScLsb1
# Outline: as §1
# ScLsb2 = target: ScLsb2
# Outline: as §1
# ScLsb3 = target: ScLsb3
# Outline: as §1
# ScLsb4 = target: ScLsb4
# Outline: as §1
# ScMyo3 = target: ScMyo3
# Outline: as §1
# ScMyo5 = target: ScMyo5
# Outline: as §1
# ScNbp2 = target: ScNbp2
# Outline: as §1
# ScPex13 = target: ScPex13
# Outline: as §1
# ScRvs167 = target: ScRvs167
# Outline: as §1
# ScSho1 = target: ScSho1
# Outline: as §1
# ScSla1-D1-D2 = target: ScSla1-D1-D2
# Outline: as §1
# ScSla1-D3 = target: ScSla1-D3
# Outline: as §1
# SpAbp1-D1 = target: SpAbp1-D1
# Outline: as §1
# SpBbc1 = target: SpBbc1
# Outline: as §1
# SpBzz1-D1 = target: SpBzz1-D1
# Outline: as §1
# SpBzz1-D2 = target: SpBzz1-D2
# Outline: as §1
# SpCyk3 = target: SpCyk3
# Outline: as §1
# SpHof1 = target: SpHof1
# Outline: as §1
# SpHof1-2 = target: SpHof1-2
# Outline: as §1
# SpHof1-3 = target: SpHof1-3
# Outline: as §1
# SpHse1 = target: SpHse1
# Outline: as §1
# SpLsb1 = target: SpLsb1
# Outline: as §1
# SpLsb4 = target: SpLsb4
# Outline: as §1
# SpMyo1 = target: SpMyo1
# Outline: as §1
# SpNbp2 = target: SpNbp2
# Outline: as §1
# SpPex13 = target: SpPex13
# Outline: as §1
# SpRvs167 = target: SpRvs167
# Outline: as §1
# SpSla1-D1-D2 = target: SpSla1-D1-D2
# Outline: as §1
# SpSla1-D3 = target: SpSla1-D3
# Outline: as §1
binder,measurement,setting,value
MPAPPPPPPPPPGAF,SPOT peptide array binding signal intensity,AgAbp1,≤ 0
same,SPOT peptide array binding signal intensity,AgBbc1,3.81e-06
same,SPOT peptide array binding signal intensity,AgBem1-D1,≤ 0
same,SPOT peptide array binding signal intensity,AgBzz1-D1,≤ 0
same,SPOT peptide array binding signal intensity,AgBzz1-D2,19.5
same,SPOT peptide array binding signal intensity,AgCyk3,≤ 0
same,SPOT peptide array binding signal intensity,AgFus1,≤ 0
same,SPOT peptide array binding signal intensity,AgHof1,51.2
same,SPOT peptide array binding signal intensity,AgHse1,≤ 0
same,SPOT peptide array binding signal intensity,AgLsb1,≤ 0
same,SPOT peptide array binding signal intensity,AgLsb4,≤ 0
same,SPOT peptide array binding signal intensity,AgMyo5,822
same,SPOT peptide array binding signal intensity,AgNbp2,≤ 0
same,SPOT peptide array binding signal intensity,AgRvs167,≤ 0
same,SPOT peptide array binding signal intensity,AgSho1,≤ 0
same,SPOT peptide array binding signal intensity,AgSla1-D1-D2,≤ 0
same,SPOT peptide array binding signal intensity,AgSla1-D3,0.5
same,SPOT peptide array binding signal intensity,CaAbp1-D1,18.5
same,SPOT peptide array binding signal intensity,CaAbp1-D2,≤ 0
same,SPOT peptide array binding signal intensity,CaBbc1,0.25
same,SPOT peptide array binding signal intensity,CaBem1-D1,40
same,SPOT peptide array binding signal intensity,CaBzz1-D1,970
same,SPOT peptide array binding signal intensity,CaBzz1-D2,69.1
same,SPOT peptide array binding signal intensity,CaCyk3,≤ 0
same,SPOT peptide array binding signal intensity,CaFus1,33
same,SPOT peptide array binding signal intensity,CaHof1,≤ 0
same,SPOT peptide array binding signal intensity,CaHse1,4.62
same,SPOT peptide array binding signal intensity,CaLsb1,≤ 0
same,SPOT peptide array binding signal intensity,CaLsb4,≤ 0
same,SPOT peptide array binding signal intensity,CaMyo5,66
ATKSASPTLPTRRSR,SPOT peptide array binding signal intensity,AgAbp1,938
same,SPOT peptide array binding signal intensity,AgBbc1,899
same,SPOT peptide array binding signal intensity,AgBem1-D1,133
same,SPOT peptide array binding signal intensity,AgBzz1-D1,99.5
same,SPOT peptide array binding signal intensity,AgBzz1-D2,45
same,SPOT peptide array binding signal intensity,AgCyk3,2
same,SPOT peptide array binding signal intensity,AgFus1,28
same,SPOT peptide array binding signal intensity,AgHof1,180
same,SPOT peptide array binding signal intensity,AgHse1,114
same,SPOT peptide array binding signal intensity,AgLsb1,18.5
same,SPOT peptide array binding signal intensity,AgLsb4,1800
same,SPOT peptide array binding signal intensity,AgMyo5,5.5
same,SPOT peptide array binding signal intensity,AgNbp2,39.5
same,SPOT peptide array binding signal intensity,AgRvs167,192
same,SPOT peptide array binding signal intensity,AgSho1,≤ 0
same,SPOT peptide array binding signal intensity,AgSla1-D1-D2,74.5
same,SPOT peptide array binding signal intensity,AgSla1-D3,11.8
same,SPOT peptide array binding signal intensity,CaAbp1-D1,434
same,SPOT peptide array binding signal intensity,CaAbp1-D2,1090
same,SPOT peptide array binding signal intensity,CaBbc1,986
same,SPOT peptide array binding signal intensity,CaBem1-D1,51
same,SPOT peptide array binding signal intensity,CaBzz1-D1,223
same,SPOT peptide array binding signal intensity,CaBzz1-D2,195
same,SPOT peptide array binding signal intensity,CaCyk3,56
same,SPOT peptide array binding signal intensity,CaFus1,35
same,SPOT peptide array binding signal intensity,CaHof1,4
same,SPOT peptide array binding signal intensity,CaHse1,8.75
same,SPOT peptide array binding signal intensity,CaLsb1,0.75
same,SPOT peptide array binding signal intensity,CaLsb4,6350
same,SPOT peptide array binding signal intensity,CaMyo5,6
same,SPOT peptide array binding signal intensity,CaNbp2,77
same,SPOT peptide array binding signal intensity,CaRvs167,607
same,SPOT peptide array binding signal intensity,CaRvs167-3,9.25
same,SPOT peptide array binding signal intensity,CaSho1,23
same,SPOT peptide array binding signal intensity,CaSla1-D1-D2,1430
same,SPOT peptide array binding signal intensity,CaSla1-D3,1.75
same,SPOT peptide array binding signal intensity,ScAbp1,192
same,SPOT peptide array binding signal intensity,ScBbc1,405
same,SPOT peptide array binding signal intensity,ScBem1-D1,30
same,SPOT peptide array binding signal intensity,ScBzz1-D1,95
same,SPOT peptide array binding signal intensity,ScBzz1-D2,52
same,SPOT peptide array binding signal intensity,ScCyk3,32
same,SPOT peptide array binding signal intensity,ScFus1,14
same,SPOT peptide array binding signal intensity,ScHof1,3.5
same,SPOT peptide array binding signal intensity,ScHse1,172
same,SPOT peptide array binding signal intensity,ScLsb1,651
same,SPOT peptide array binding signal intensity,ScLsb2,13.5
same,SPOT peptide array binding signal intensity,ScLsb3,5480
same,SPOT peptide array binding signal intensity,ScLsb4,2750
same,SPOT peptide array binding signal intensity,ScMyo3,1.5
same,SPOT peptide array binding signal intensity,ScMyo5,5
same,SPOT peptide array binding signal intensity,ScNbp2,63.5
same,SPOT peptide array binding signal intensity,ScPex13,511
same,SPOT peptide array binding signal intensity,ScRvs167,1320
same,SPOT peptide array binding signal intensity,ScSho1,65.5
same,SPOT peptide array binding signal intensity,ScSla1-D1-D2,726
same,SPOT peptide array binding signal intensity,ScSla1-D3,25.8
same,SPOT peptide array binding signal intensity,SpAbp1-D1,356
same,SPOT peptide array binding signal intensity,SpBbc1,27
same,SPOT peptide array binding signal intensity,SpBzz1-D1,366
same,SPOT peptide array binding signal intensity,SpBzz1-D2,1
same,SPOT peptide array binding signal intensity,SpCyk3,3
same,SPOT peptide array binding signal intensity,SpHof1,732
same,SPOT peptide array binding signal intensity,SpHof1-2,83
same,SPOT peptide array binding signal intensity,SpHof1-3,110
same,SPOT peptide array binding signal intensity,SpHse1,77
same,SPOT peptide array binding signal intensity,SpLsb1,90
same,SPOT peptide array binding signal intensity,SpLsb4,7440
same,SPOT peptide array binding signal intensity,SpMyo1,46.8
same,SPOT peptide array binding signal intensity,SpNbp2,21.5
same,SPOT peptide array binding signal intensity,SpPex13,17
same,SPOT peptide array binding signal intensity,SpRvs167,2470
same,SPOT peptide array binding signal intensity,SpSla1-D1-D2,334
same,SPOT peptide array binding signal intensity,SpSla1-D3,≤ 0
HAPPLPPTAPPPPSL,SPOT peptide array binding signal intensity,SpBzz1-D2,≤ 0
same,SPOT peptide array binding signal intensity,SpCyk3,≤ 0
same,SPOT peptide array binding signal intensity,SpHof1,≤ 0
same,SPOT peptide array binding signal intensity,SpHof1-2,≤ 0
same,SPOT peptide array binding signal intensity,SpHof1-3,≤ 0
same,SPOT peptide array binding signal intensity,SpHse1,≤ 0
same,SPOT peptide array binding signal intensity,SpLsb1,≤ 0
same,SPOT peptide array binding signal intensity,SpLsb4,≤ 0
same,SPOT peptide array binding signal intensity,SpMyo1,1320
same,SPOT peptide array binding signal intensity,SpNbp2,≤ 0
same,SPOT peptide array binding signal intensity,SpPex13,≤ 0
same,SPOT peptide array binding signal intensity,SpRvs167,2.67
same,SPOT peptide array binding signal intensity,SpSla1-D1-D2,7
same,SPOT peptide array binding signal intensity,SpSla1-D3,≤ 0
